Source: ChEMBL document CHEMBL4513216, “Probing the Open Global Health Chemical Diversity Library for Multistage-Active Starting Points for Next-Generation Antimalarials” (ACS Infect Dis, 2020)
In all, about 68,000 compounds went through this assay and about 2,700 (4%) showed an effect of 50% or more. What follows is part of a selection rich in strong results, with near analogues and random picks from the rest.

system: Plasmodium berghei; test: Screen against P. berghei liver stage (PbLuc), transformed with Luciferase, at 2uM; type: functional, HepG2; settings: tested at 2 uM

Row | SMILES | INHIBITION
1 | O=C(NCCCOCC1CCCO1)c1cccnc1N1CCOCC1 (stereo not given) | 10.49%
2 | N#CC1(NC(=O)COC(=O)Cc2cc(Cl)c3c(c2)OCCO3)CCCC1 | 17.14%
3 | Cc1cncc(C(=O)N2CCO[C@H]3[C@H](Oc4ccccn4)CC[C@@H]32)c1 | 28.88%
4 | Cn1cc(CN2CCO[C@H]3CN(Cc4ccco4)C[C@H]32)cn1 | 10.53%
5 | CSc1nc2ncc3c(=O)n(C)ccc3n2n1 | 19.49%
6 | Nc1nc2cn(C3CCCC3)c(=O)c-2c[nH]1 | -33.11%
7 | O=C(NCC1Cn2nnc(-c3ccncc3)c2CO1)c1ccsc1 (stereo not given) | 31.96%
8 | CCc1ccc(C(=O)O)cc1S(=O)(=O)N(C)c1cccc(C)c1 | -2.2%
9 | Cc1nc(-c2cc(Cl)c3c(c2)CC(CN)O3)c[nH]1 (stereo not given) | 74.44%
10 | O=C(c1ccc2[nH]c(=O)[nH]c2c1)N1CCC(Nc2cccnn2)CC1 | 53.45%
11 | COc1ccc(C[C@@H]2CC[C@H](CN(C)C3CCN(C)CC3)O2)cc1 | 68.08%
12 | O=C(NC1CCN(c2cccc(OC(F)(F)F)c2)C1=O)C1CC1 (stereo not given) | -0.13%
13 | COCCN1CCN(CCCS(=O)(=O)N(C)C)CC1C (stereo not given) | 25.35%
14 | Clc1cccc(C(CNCc2ccccn2)N2CCOCC2)c1 (stereo not given) | 20.8%
15 | c1ccc(O[C@H]2COCCN(CC3CC3)C2)cc1 | 20.5%
16 | CCc1nc(CCNS(=O)(=O)c2cccc(C(=O)N(C)CC)c2)cs1 | 34.18%
17 | OC(CN1CCN(CC2CCCCC2)CC1)c1ccccc1 (stereo not given) | 12.55%
18 | CNC(=O)N1CC[C@@H]2CN(Cc3cccnc3)S(=O)(=O)[C@@H]2CC1 | -23.02%
19 | COc1cc(C)cc(C(C(=O)O)N(C)Cc2ccon2)c1OC (stereo not given) | 76.6%
20 | Cc1cc(N2CCC(O)(CN(C)C(=O)CCN)CC2)c2cnccc2n1 | 57.47%
21 | c1cc(CCN2CCN(c3ccc4nncn4n3)CC2)ccn1 | -1.88%
22 | O=C(c1ccccn1)N1CCCC(c2nccn2CC2CCC2)C1 (stereo not given) | 14.41%
23 | O=C(NCC1CCN(c2ncccn2)CC1)c1cnccn1 | 26.66%
24 | Cc1nc(C(=O)N2CCOC(Cc3ccc(F)cc3)C2)co1 (stereo not given) | 51.45%
25 | Cc1ccc2c(c1)c(CNC(=O)C1CCN(C(=O)C3CC3)CC1)nn2C | -13.72%
26 | N#CC1(C(=O)NCC2CCC3(CCNCC3)O2)CC1 (stereo not given) | 49.07%
27 | CC(C)NC(=O)N(C)C(c1cccc(F)c1)c1ccccn1 (stereo not given) | -30.55%
28 | CCCN1CCC(c2nc3ccc(C)cn3n2)CC1 | 20.01%
29 | COC[C@@]12CCO[C@@H]1CCN(C(=O)Cc1ccccc1F)C2 | -26.85%
30 | CC(c1nc(C2CC2)no1)N1CCN(Cc2ccsc2)CC1 (stereo not given) | 5.72%
